# The full list was thinned out, with the strongest signals kept by preference.
# B1: NPA (Narcissus pseudonarcissus), C0HM45 (protein)
# chain: DNILYSGETLSPGEFLNNGRYVFIMQEDCNLVLYDVDKPIWATNTGGLDRRCHLSMQSDGNLVVYSPRNNPIWASNTGGENGNYVCVLQKDRNVVIYGTARWATGTNIH
# Tests used:
# Assay in all cases: glycan array binding signal (z-score within array); higher = stronger binding
# Details in all cases: glycan notation: IUPAC condensed, linker removed
# [1] = target: Fuc(a1-2)Gal(b1-3)GlcNAc(b1-3)[Fuc(a1-2)Gal(b1-3)GlcNAc(b1-6)]GalNAc
# In short: (§1)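 Glycan array data came from 3228 arrays in the Consortium for Functional Glycomics database, and only arrays with an available protein sequence were kept. Glycan names were put into IUPAC-condensed notation, and columns mapping to the same glycan were averaged. The binding signal is a within-array Z-score, averaged across arrays of one protein sequence run at different concentrations or buffers and across linkers. A negative Z-score can be read as non-binding.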
# [2] = target: Fuc(a1-2)Gal(b1-3)GlcNAc(b1-3)[Neu5Ac(a2-6)Gal(b1-4)GlcNAc(b1-6)]Gal(b1-4)Glc
# In short: as §1
# [3] = target: Fuc(a1-2)[Gal(a1-3)]Gal(b1-4)GlcNAc
# In short: as §1
# [4] = target: Fuc(a1-2)[Gal(a1-3)]Gal(b1-4)GlcNAc(b1-2)Man
# In short: as §1
# [5] = target: Fuc(a1-3)[Gal(b1-4)]GlcNAc(b1-2)Man
# In short: as §1
# [6] = target: Gal(a1-3)Gal(b1-3)GlcNAc
# In short: as §1
# [7] = target: Gal(a1-3)Gal(b1-4)GlcNAc(b1-2)Man(a1-3)[Gal(a1-3)Gal(b1-4)GlcNAc(b1-2)Man(a1-6)]Man(b1-4)GlcNAc(b1-4)GlcNAc
# In short: as §1
# [8] = target: Gal(a1-3)Gal(b1-4)[Fuc(a1-3)]GlcNAc(b1-2)Man(a1-3)[Gal(a1-3)Gal(b1-4)[Fuc(a1-3)]GlcNAc(b1-2)Man(a1-6)]Man(b1-4)GlcNAc(b1-4)GlcNAc
# In short: as §1
# [9] = target: Gal(a1-6)Glc
# In short: as §1
# [10] = target: Gal(b1-3)GalNAc(b1-3)Gal(a1-4)Gal(b1-4)Glc
# In short: as §1
# [11] = target: Gal(b1-3)GlcNAc(b1-3)Gal(b1-3)GlcNAc
# In short: as §1
# [12] = target: Gal(b1-3)GlcNAc(b1-6)GalNAc
# In short: as §1
# [13] = target: Gal(b1-3)GlcNAc(b1-6)[Gal(b1-3)]GalNAc
# In short: as §1
# [14] = target: Gal(b1-4)GlcNAc(b1-2)Man(a1-3)[Gal(b1-4)GlcNAc(b1-2)Man(a1-6)]Man(b1-4)GlcNAc(b1-4)GlcNAc
# In short: as §1
# [15] = target: Gal(b1-4)GlcNAc(b1-2)Man(a1-3)[Gal(b1-4)GlcNAc(b1-2)Man(a1-6)][Gal(b1-4)GlcNAc(b1-4)]Man(b1-4)GlcNAc(b1-4)[Fuc(a1-6)]GlcNAc
# In short: as §1
# [16] = target: Gal(b1-4)GlcNAc(b1-2)Man(a1-3)[Man(a1-6)]Man(b1-4)GlcNAc(b1-4)GlcNAc
# In short: as §1
# [17] = target: Gal(b1-4)GlcNAc(b1-2)Man(a1-6)[Man(a1-3)]Man(b1-4)GlcNAc(b1-4)GlcNAc
# In short: as §1
# [18] = target: Gal(b1-4)GlcNAc(b1-2)[Gal(b1-4)GlcNAc(b1-6)]Man(a1-6)[GlcNAc(b1-4)][Gal(b1-4)GlcNAc(b1-2)[Gal(b1-4)GlcNAc(b1-4)]Man(a1-3)]Man(b1-4)GlcNAc(b1-4)[Fuc(a1-6)]GlcNAc
# In short: as §1
# [19] = target: Gal(b1-4)GlcNAc(b1-3)Gal(b1-4)GlcNAc(b1-2)Man(a1-3)[Gal(b1-4)GlcNAc(b1-3)Gal(b1-4)GlcNAc(b1-2)Man(a1-6)]Man(b1-4)GlcNAc(b1-4)GlcNAc
# In short: as §1
# [20] = target: Gal(b1-4)GlcNAc(b1-3)Gal(b1-4)GlcNAc(b1-2)[Gal(b1-4)GlcNAc(b1-3)Gal(b1-4)GlcNAc(b1-6)]Man(a1-6)[Gal(b1-4)GlcNAc(b1-3)Gal(b1-4)GlcNAc(b1-2)Man(a1-3)]Man(b1-4)GlcNAc(b1-4)GlcNAc
# In short: as §1
# [21] = target: Gal(b1-4)GlcNAc(b1-3)Gal(b1-4)[Fuc(a1-3)]GlcNAc(b1-3)Gal(b1-4)[Fuc(a1-3)]GlcNAc
# In short: as §1
# [22] = target: Gal(b1-4)GlcNAc(b1-3)[Gal(b1-4)GlcNAc(b1-6)]GalNAc
# In short: as §1
# [23] = target: Gal(b1-4)GlcNAc(b1-6)[Gal(b1-4)GlcNAc(b1-3)]GalNAc
# In short: as §1
# [24] = target: GalNAc(b1-3)GalNAc
# In short: as §1
# [25] = target: GalNAc(b1-4)Gal(b1-4)Glc
# In short: as §1
# [26] = target: Glc(a1-4)Glc(a1-4)Glc(a1-4)Glc
# In short: as §1
# [27] = target: Glc(b1-4)Glc
# In short: as §1
# [28] = target: GlcA(b1-3)Gal
# In short: as §1
# [29] = target: GlcNAc(a1-4)Gal(b1-3)GlcNAc
# In short: as §1
# [30] = target: GlcNAc(b1-2)[GlcNAc(b1-4)]Man(a1-3)[GlcNAc(b1-2)Man(a1-6)]Man(b1-4)GlcNAc(b1-4)GlcNAc
# In short: as §1
# [31] = target: GlcNAc(b1-3)[GlcNAc(b1-6)]GalNAc
# In short: as §1
# [32] = target: GlcNAc(b1-4)GlcNAc(b1-4)GlcNAc
# In short: as §1
# [33] = target: GlcNAc(b1-4)[GlcNAc(b1-6)]GalNAc
# In short: as §1
# [34] = target: Man(a1-2)Man(a1-2)Man(a1-3)Man
# In short: as §1
# [35] = target: Man(a1-2)Man(a1-3)[Man(a1-2)Man(a1-6)]Man(a1-6)[Man(a1-2)Man(a1-2)Man(a1-3)]Man(b1-4)GlcNAc(b1-4)GlcNAc
# In short: as §1
# [36] = target: Man(a1-2)Man(a1-3)[Man(a1-6)]Man(a1-6)[Man(a1-2)Man(a1-3)]Man(b1-4)GlcNAc(b1-4)GlcNAc
# In short: as §1
# [37] = target: Man(a1-2)Man(a1-6)[Man(a1-3)]Man(a1-6)[Man(a1-2)Man(a1-2)Man(a1-3)]Man(b1-4)GlcNAc(b1-4)GlcNAc
# In short: as §1
# [38] = target: Man(a1-3)[Man(a1-6)]Man
# In short: as §1
# [39] = target: Man(a1-3)[Man(a1-6)]Man(a1-6)[Man(a1-2)Man(a1-3)]Man(b1-4)GlcNAc(b1-4)GlcNAc
# In short: as §1
# [40] = target: Man(a1-3)[Man(a1-6)]Man(a1-6)[Man(a1-3)]Man
# In short: as §1
# [41] = target: Man(a1-3)[Man(a1-6)]Man(a1-6)[Man(a1-3)]Man(b1-4)GlcNAc(b1-4)GlcNAc
# In short: as §1
# [42] = target: Man(a1-3)[Man(a1-6)]Man(b1-4)GlcNAc(b1-4)GlcNAc
# In short: as §1
# [43] = target: Man(a1-3)[Man(a1-6)]Man(b1-4)GlcNAc(b1-4)[Fuc(a1-6)]GlcNAc
# In short: as §1
# [44] = target: Man(b1-4)GlcNAc
# In short: as §1
# [45] = target: Neu5Ac(a2-3)Gal(b1-3)GlcNAc(b1-2)Man
# In short: as §1
# [46] = target: Neu5Ac(a2-3)Gal(b1-3)GlcNAc(b1-3)Gal(b1-4)GlcNAc
# In short: as §1
# [47] = target: Neu5Ac(a2-3)Gal(b1-3)GlcNAc(b1-3)GalNAc
# In short: as §1
# [48] = target: Neu5Ac(a2-3)Gal(b1-3)GlcNAc6S
# In short: as §1
# [49] = target: Neu5Ac(a2-3)Gal(b1-4)GlcNAc
# In short: as §1
# [50] = target: Neu5Ac(a2-3)Gal(b1-4)GlcNAc(b1-3)Gal(b1-4)GlcNAc(b1-3)Gal(b1-4)GlcNAc
# In short: as §1
# [51] = target: Neu5Ac(a2-3)Gal(b1-4)[Fuc(a1-3)]GlcNAc(b1-3)Gal
# In short: as §1
# [52] = target: Neu5Ac(a2-3)Gal6S(b1-4)[Fuc(a1-3)]GlcNAc
# In short: as §1
# [53] = target: Neu5Ac(a2-6)Gal(b1-3)GlcNAc(b1-3)[Gal(b1-4)GlcNAc(b1-6)]Gal(b1-4)Glc
# In short: as §1
# [54] = target: Neu5Ac(a2-6)Gal(b1-4)GlcNAc(b1-2)Man(a1-6)[Man(a1-3)]Man(b1-4)GlcNAc(b1-4)GlcNAc
# In short: as §1
# [55] = target: Neu5Ac(a2-8)Neu5Ac(a2-8)Neu5Ac
# In short: as §1
# [56] = target: Neu5Ac(b2-6)Gal(b1-4)GlcNAc
# In short: as §1
# [57] = target: Neu5Gc(a2-8)Neu5Gc(a2-3)Gal(b1-4)GlcNAc(b1-3)Gal(b1-4)GlcNAc
# In short: as §1
binder,measurement,setting,value
B1,glycan array binding signal (z-score),[1],-0.124
same,glycan array binding signal (z-score),[2],-0.142
same,glycan array binding signal (z-score),[3],-0.152
same,glycan array binding signal (z-score),[4],-0.132
same,glycan array binding signal (z-score),[5],-0.131
same,glycan array binding signal (z-score),[6],-0.133
same,glycan array binding signal (z-score),[7],2.1
same,glycan array binding signal (z-score),[8],-0.056
same,glycan array binding signal (z-score),[9],-0.147
same,glycan array binding signal (z-score),[10],-0.135
same,glycan array binding signal (z-score),[11],-0.148
same,glycan array binding signal (z-score),[12],-0.144
same,glycan array binding signal (z-score),[13],-0.051
same,glycan array binding signal (z-score),[14],0.602
same,glycan array binding signal (z-score),[15],-0.143
same,glycan array binding signal (z-score),[16],1.71
same,glycan array binding signal (z-score),[17],3.12
same,glycan array binding signal (z-score),[18],-0.141
same,glycan array binding signal (z-score),[19],0.034
same,glycan array binding signal (z-score),[20],-0.104
same,glycan array binding signal (z-score),[21],-0.144
same,glycan array binding signal (z-score),[22],-0.201
same,glycan array binding signal (z-score),[23],-0.141
same,glycan array binding signal (z-score),[24],-0.153
same,glycan array binding signal (z-score),[25],-0.129
same,glycan array binding signal (z-score),[26],-0.139
same,glycan array binding signal (z-score),[27],-0.152
same,glycan array binding signal (z-score),[28],-0.148
same,glycan array binding signal (z-score),[29],-0.152
same,glycan array binding signal (z-score),[30],-0.076
same,glycan array binding signal (z-score),[31],-0.147
same,glycan array binding signal (z-score),[32],-0.122
same,glycan array binding signal (z-score),[33],-0.146
same,glycan array binding signal (z-score),[34],0.268
same,glycan array binding signal (z-score),[35],0.144
same,glycan array binding signal (z-score),[36],2.38
same,glycan array binding signal (z-score),[37],1.83
same,glycan array binding signal (z-score),[38],5.21
same,glycan array binding signal (z-score),[39],5.6
same,glycan array binding signal (z-score),[40],2.47
same,glycan array binding signal (z-score),[41],5.37
same,glycan array binding signal (z-score),[42],10.1
same,glycan array binding signal (z-score),[43],5.34
same,glycan array binding signal (z-score),[44],-0.151
same,glycan array binding signal (z-score),[45],-0.122
same,glycan array binding signal (z-score),[46],-0.153
same,glycan array binding signal (z-score),[47],-0.14
same,glycan array binding signal (z-score),[48],-0.124
same,glycan array binding signal (z-score),[49],-0.154
same,glycan array binding signal (z-score),[50],-0.151
same,glycan array binding signal (z-score),[51],-0.162
same,glycan array binding signal (z-score),[52],-0.158
same,glycan array binding signal (z-score),[53],-0.144
same,glycan array binding signal (z-score),[54],3.41
same,glycan array binding signal (z-score),[55],-0.156
same,glycan array binding signal (z-score),[56],-0.154
same,glycan array binding signal (z-score),[57],-0.146

# From the supplement of paper PMC8728848
